# The source made the active and inactive calls.
# Legend:
# [1] = test system: Plasmodium falciparum Sir2 (PF13_0152, Sir2A); test: pfSir2 binders on small-molecule microarrays, primary screen, biochemical, small-molecule microarray, 635 nm fluorescence (AID 1098); conditions: small-molecule microarray binding, fluorescence 635 nm; higher = more signal;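 also: score merges spot fluorescence intensity with its signal-to-noise ratio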
# [2] = small-molecule microarray binders of probe aDKK1, primary screen, biochemical, biotinylated probe, 635/667 nm fluorescence (AID 1099); conditions: higher = more signal;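 also: score merges 667nm spot fluorescence with signal to noise across triplicate slides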
# [3] = small-molecule microarray binders of probe aCHRDL2, primary screen, biochemical, biotinylated probe, 635/667 nm fluorescence (AID 1100); conditions: higher = more signal
# [4] = splicing luciferase reporter signal modulators, primary screen, spliceosome inhibition project, cell-based, HEK293, splice +/- reporter (AID 1101); conditions: luminescence, 24 h, higher = more signal, called active from +8 up or from −8 down;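 also: HEK293 cells carrying a splicing-competent luciferase reporter gene; test concentration not given here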
# [5] = molecular target: Fibroblast growth factor 10 (Homo sapiens) (UniProt O15520); test: FGF10 binders on small-molecule microarrays, primary screen, biochemical, small-molecule microarray, 635 nm fluorescence (AID 1102); conditions: FGF10 binding, fluorescence 635 nm, higher = more signal
# [6] = test system: glycogen synthase kinase-3 (GSK3A per assay name; protocol says GSK3B); test: GSK3 binders on small-molecule microarrays, primary screen, biochemical, small-molecule microarray, 635 nm fluorescence, GSK3A (AID 1103); conditions: small-molecule microarray binding, fluorescence 635 nm; higher = more signal; also: the record names both GSK3A and GSK3B
# [7] = molecular target: Epidermal growth factor receptor (Homo sapiens) (UniProt P00533); test: EGFR binders on small-molecule microarrays, primary screen, biochemical, small-molecule microarray, 635 nm fluorescence (AID 1104); conditions: EGFR binding, higher = more signal;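 also: score merges 667 nm emission intensity with spot signal to noise over triplicate slides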
# [8] = molecular target: Follistatin-related protein 3 (Homo sapiens) (UniProt O95633); test: FSTL3 binders on small-molecule microarrays, primary screen, biochemical, small-molecule microarray, 635 nm fluorescence (AID 1105); conditions: FSTL3 binding, higher = more signal;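 also: score merges emission near 667 nm and signal to noise per printed spot across three slides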
# [9] = molecular target: Dickkopf-related protein 1 (Homo sapiens) (UniProt O94907); test: DKK1 binders on small-molecule microarrays, primary screen, biochemical, small-molecule microarray, 635 nm fluorescence scan (AID 1106); conditions: DKK1 binding, higher = more signal;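 also: score merges emission near 667 nm with signal to noise over three replicate slides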
# [10] = test system: Inhibin beta A chain (activin A); test: INHBA (activin A) binders on microarrays, primary screen, biochemical, small-molecule microarray, 635 nm fluorescence scan (AID 1107); conditions: small-molecule microarray binding, higher = more signal;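 also: mouse activin A protein probed at 4.33 µg/mL on printed slides; score merges bound-protein fluorescence near 667 nm with spot signal-to-noise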
# [11] = test system: Human papillomavirus type 1a protein E7 (residues 44-93); test: HPV1a E7 fragment binders on microarrays, primary screen, biochemical, small-molecule microarray, residues 44-93, 635 nm fluorescence (AID 1108); conditions: small-molecule microarray binding, fluorescence 635 nm; higher = more signal;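 also: E7 fragment applied at 1 µg/mL in TBST for 1 h at 4 C; score combines spot fluorescence with its signal to noise ratio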
# [12] = modulators of HCV replicon luciferase signal, primary screen, HCV replication inhibitor project, Huh7 cells, luciferase reporter (AID 1109); conditions: 48 h, higher = more signal;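 also: huh7 hepatoma cells harbouring a luciferase neomycin HCV replicon reporter; luciferase luminescence as measure of HCV replicon replication; test concentration not given here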
# [13] = molecular target: Left-right determination factor 2 (Homo sapiens) (UniProt O00292); test: LEFTY2 binders on small-molecule microarrays, primary screen, biochemical, small-molecule microarray, 635 nm fluorescence scan (AID 1110); conditions: LEFTY2 binding, higher = more signal
# [14] = molecular target: Calmodulin-1 (Homo sapiens) (UniProt P0DP23); test: CALM1 binders on microarrays, EGTA buffer, profiling panel, biochemical, small-molecule microarray, Cy5-labelled CALM1 (AID 1111); conditions: Cy5-CALM1 binding fluorescence, higher = more signal;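 also: labelled calmodulin applied in Tris saline Tween buffer holding calcium plus EGTA and DTT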
# [15] = molecular target: Calmodulin-1 (Homo sapiens) (UniProt P0DP23); test: calcium-bound CALM1 binders on microarrays, profiling panel, artefact control for SMM control-protein annotation, biochemical, small-molecule microarray, Cy5-labelled CALM1, plus calcium (AID 1112); conditions: Cy5-CALM1 binding fluorescence, higher = more signal;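 also: score merges spot fluorescence with signal to noise from triplicate slides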
# [16] = small-molecule microarray binders of probe aWnt5a, primary screen, biochemical, biotinylated probe, 635/667 nm fluorescence (AID 1113); conditions: higher = more signal;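 also: score merges 667 nm fluorescence intensity with signal-to-noise per printed feature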
# [17] = small-molecule microarray binders of probe aShh, primary screen, biochemical, biotinylated probe, 635/667 nm fluorescence (AID 1114); conditions: higher = more signal;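 also: probe is biotin-labelled aShh protein from a stem cell growth factor screen; measures binding of labelled protein to compounds printed on the slide; score merges feature fluorescence at 667 nm with signal-to-noise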
# [18] = small-molecule microarray binders of probe aNog, primary screen, biochemical, biotinylated probe, 635/667 nm fluorescence (AID 1115); conditions: higher = more signal;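 also: probe is biotinylated aNog protein used at 0.15 µg/mL for 1 h at 4 C; z-score combines 667 nm fluorescence of each spot with its signal to noise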
# [19] = molecular target: Torsin-1A-interacting protein 1 (Homo sapiens) (UniProt Q5JTV8); test: LAP1 binders from COS7 cell lysate, primary screen, small-molecule microarray, 635/667 nm fluorescence (AID 1116); conditions: COS7-hLAP1 lysate binding, 635 nm fluorescence, higher = more signal
# [20] = molecular target: Alpha-bungarotoxin (Bungarus multicinctus) (UniProt P60615); test: alpha-bungarotoxin binders on microarray, profiling panel, artefact control for SMM control protein annotation, biochemical, small-molecule microarray, Alexa647 label, 635/667 nm fluorescence (AID 1117); conditions: alpha-BTX-A647 binding fluorescence, higher = more signal
# Chain of Alpha-bungarotoxin (Bungarus multicinctus) (P60615 whole entry, looked up): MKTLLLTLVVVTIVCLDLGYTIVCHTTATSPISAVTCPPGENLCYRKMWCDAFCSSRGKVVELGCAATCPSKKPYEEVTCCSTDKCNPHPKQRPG
# Chain of Left-right determination factor 2 (Homo sapiens) (O00292 whole entry, looked up): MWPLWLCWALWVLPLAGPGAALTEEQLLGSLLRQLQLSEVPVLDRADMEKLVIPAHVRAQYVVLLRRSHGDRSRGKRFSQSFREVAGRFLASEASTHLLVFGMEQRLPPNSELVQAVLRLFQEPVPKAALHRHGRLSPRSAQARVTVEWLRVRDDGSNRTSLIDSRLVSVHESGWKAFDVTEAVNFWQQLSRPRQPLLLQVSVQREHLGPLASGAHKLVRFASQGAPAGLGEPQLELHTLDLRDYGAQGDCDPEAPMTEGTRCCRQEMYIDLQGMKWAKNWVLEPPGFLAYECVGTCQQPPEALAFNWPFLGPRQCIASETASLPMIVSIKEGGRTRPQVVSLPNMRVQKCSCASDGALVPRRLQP
# Chain of Dickkopf-related protein 1 (Homo sapiens) (O94907 whole entry, looked up): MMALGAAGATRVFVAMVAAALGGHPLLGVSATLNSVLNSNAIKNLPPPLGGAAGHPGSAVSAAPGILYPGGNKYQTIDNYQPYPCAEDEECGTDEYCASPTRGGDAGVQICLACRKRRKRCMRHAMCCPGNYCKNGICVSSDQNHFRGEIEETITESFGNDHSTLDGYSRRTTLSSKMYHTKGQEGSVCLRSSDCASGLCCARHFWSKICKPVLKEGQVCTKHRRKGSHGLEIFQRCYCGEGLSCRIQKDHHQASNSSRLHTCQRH
# Chain of Torsin-1A-interacting protein 1 (Homo sapiens) (Q5JTV8 whole entry, looked up): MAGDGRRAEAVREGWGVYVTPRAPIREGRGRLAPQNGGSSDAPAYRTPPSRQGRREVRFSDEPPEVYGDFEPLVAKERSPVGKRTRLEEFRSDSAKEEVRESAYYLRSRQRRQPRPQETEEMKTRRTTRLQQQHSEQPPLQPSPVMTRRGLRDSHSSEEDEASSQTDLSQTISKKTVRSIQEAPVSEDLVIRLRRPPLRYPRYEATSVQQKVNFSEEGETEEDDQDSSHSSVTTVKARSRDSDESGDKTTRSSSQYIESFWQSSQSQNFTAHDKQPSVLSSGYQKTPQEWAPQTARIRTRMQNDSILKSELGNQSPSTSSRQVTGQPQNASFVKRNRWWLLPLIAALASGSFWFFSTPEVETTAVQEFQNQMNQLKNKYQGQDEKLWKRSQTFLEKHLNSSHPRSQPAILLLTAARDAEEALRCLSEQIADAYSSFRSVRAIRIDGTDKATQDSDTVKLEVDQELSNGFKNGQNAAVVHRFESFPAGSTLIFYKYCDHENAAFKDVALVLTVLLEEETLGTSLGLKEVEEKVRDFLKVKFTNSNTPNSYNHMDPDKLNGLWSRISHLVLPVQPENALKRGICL
# Chain of Follistatin-related protein 3 (Homo sapiens) (O95633 whole entry, looked up): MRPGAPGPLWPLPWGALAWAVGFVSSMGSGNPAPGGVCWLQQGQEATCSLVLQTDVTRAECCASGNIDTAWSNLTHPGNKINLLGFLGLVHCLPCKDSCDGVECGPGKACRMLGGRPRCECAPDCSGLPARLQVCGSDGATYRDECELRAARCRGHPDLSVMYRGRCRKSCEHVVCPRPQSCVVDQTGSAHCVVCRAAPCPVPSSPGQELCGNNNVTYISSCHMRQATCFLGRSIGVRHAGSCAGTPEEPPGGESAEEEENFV
# Chain of Epidermal growth factor receptor (Homo sapiens) (P00533 whole entry, looked up): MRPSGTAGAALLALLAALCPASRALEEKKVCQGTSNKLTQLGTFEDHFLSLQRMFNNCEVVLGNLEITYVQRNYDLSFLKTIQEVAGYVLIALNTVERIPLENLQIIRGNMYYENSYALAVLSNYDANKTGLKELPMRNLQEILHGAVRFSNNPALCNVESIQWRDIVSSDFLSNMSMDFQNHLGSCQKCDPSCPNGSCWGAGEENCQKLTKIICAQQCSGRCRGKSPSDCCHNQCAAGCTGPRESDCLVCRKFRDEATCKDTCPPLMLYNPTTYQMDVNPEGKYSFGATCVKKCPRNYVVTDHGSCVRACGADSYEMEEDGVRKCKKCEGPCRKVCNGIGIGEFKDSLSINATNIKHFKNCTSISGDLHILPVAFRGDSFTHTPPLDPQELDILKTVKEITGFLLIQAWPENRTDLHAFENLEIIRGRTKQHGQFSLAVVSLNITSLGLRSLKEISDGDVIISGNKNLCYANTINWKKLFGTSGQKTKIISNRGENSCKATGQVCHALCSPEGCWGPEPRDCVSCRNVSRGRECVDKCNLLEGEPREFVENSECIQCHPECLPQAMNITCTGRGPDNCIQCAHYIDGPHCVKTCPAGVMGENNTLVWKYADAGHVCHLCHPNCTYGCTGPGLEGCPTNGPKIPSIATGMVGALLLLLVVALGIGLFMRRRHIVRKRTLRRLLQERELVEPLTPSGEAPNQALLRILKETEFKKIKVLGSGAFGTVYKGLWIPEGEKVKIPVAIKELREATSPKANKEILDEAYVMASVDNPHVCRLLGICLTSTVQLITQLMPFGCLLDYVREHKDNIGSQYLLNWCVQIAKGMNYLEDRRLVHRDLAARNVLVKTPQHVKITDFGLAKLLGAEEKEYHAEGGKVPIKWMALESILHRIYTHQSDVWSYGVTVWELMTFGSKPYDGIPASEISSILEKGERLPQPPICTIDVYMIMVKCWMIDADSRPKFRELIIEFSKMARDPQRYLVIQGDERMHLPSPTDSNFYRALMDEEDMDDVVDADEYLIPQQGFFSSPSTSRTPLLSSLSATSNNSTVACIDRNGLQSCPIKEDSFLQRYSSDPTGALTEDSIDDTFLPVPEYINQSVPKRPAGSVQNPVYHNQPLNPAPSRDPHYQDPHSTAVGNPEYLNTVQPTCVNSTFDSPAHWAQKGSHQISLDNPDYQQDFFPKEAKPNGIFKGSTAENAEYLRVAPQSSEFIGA
# Chain of Fibroblast growth factor 10 (Homo sapiens) (O15520 whole entry, looked up): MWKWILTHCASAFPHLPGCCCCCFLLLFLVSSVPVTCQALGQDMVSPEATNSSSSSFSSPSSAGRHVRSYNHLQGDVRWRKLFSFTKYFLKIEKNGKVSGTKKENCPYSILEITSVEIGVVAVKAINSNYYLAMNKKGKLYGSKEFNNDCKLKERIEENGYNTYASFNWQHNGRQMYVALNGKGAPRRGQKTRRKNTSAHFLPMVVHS
SMILES,composite z-score [1],composite z-score [2],composite z-score [3],z-score [4],composite z-score [5],composite z-score [6],composite z-score [7],composite z-score [8],composite z-score [9],composite z-score [10],composite z-score [11],z-score [12],composite z-score [13],composite z-score [14],composite z-score [15],composite z-score [16],composite z-score [17],composite z-score [18],composite z-score [19],composite z-score [20]
[N-]=[N+]=Nc1ccccc1C[C@@]1(C(=O)NCCN2CCOCC2)N=C(c2ccc(OCCCO)cc2)O[C@@H]1c1ccccc1N=[N+]=[N-],1.53,0.664,1.04,-0.222 (inactive),0.968,1.31,-0.172,0.453,0.136,0.691,-0.241,-2.99,0.0057,1.94,0.455,0.0543,0.411,-0.406,1.08,1.74
C=C[C@H]1C(C(=O)OCC)=CC[C@@H](c2ccccc2)N1S(=O)(=O)c1ccc(C)cc1,1.05,0.158,0.587,-2.78 (inactive),0.922,1.3,0.224,1.11,0.0288,1.34,1.4,-2.78,0.0641,0.577,-0.0986,0.0077,-0.181,-0.289,0.325,0.621
COCC(=C=CC[C@H](O)c1ccc(OCCO)cc1)CCO,1.09,0.0019,0.273,-0.51 (inactive),0.4,0.42,-0.211,0.593,0.0604,1.43,0.364,-0.794,0.774,-0.31,-0.618,-0.0239,-0.138,-0.0898,1.6,-0.829
COc1cc2c(cc1O)C(C1CC1)N(Cc1cccc(OC(F)(F)F)c1)CC2 (stereo not given),-0.102,0.149,0.542,0.654 (inactive),-0.293,-0.567,-0.881,-0.0671,-0.248,1.45,-1.05,-2.75,-0.116,-1.67,-0.453,-0.062,-0.0793,-0.147,0.108,-0.41
CCOC(=O)C1=C[C@@H](C(C)(C)C)N(S(=O)(=O)c2ccc(C)cc2)[C@H]1c1cccc2ccccc12,0.462,0.166,0.562,-0.134 (inactive),0.242,0.936,-0.138,0.7,-0.412,0.997,1.28,-2.28,-0.49,1.07,0.423,-0.0478,-0.156,-0.145,-0.281,0.657
COCCOC(=O)N1C(=O)[C@@]2(c3cc(C#CCC(C(=O)OC)C(=O)OC)ccc31)[C@H](c1ccc(OCCO)cc1)N1[C@H](c3ccccc3)[C@H](c3ccccc3)OC(=O)[C@H]1[C@@H]2C(=O)N1CCc2cc(OC)c(OC)cc2C1,0.752,0.258,0.0031,0.414 (inactive),1.4,1.31,0.76,1.28,0.411,0.622,1.42,-0.919,0.52,1.01,0.182,-0.072,0.123,0.353,1.05,1.68
C[N+](C)(C)CCCC[C@@H]1NC(=O)[C@@H]2C[C@H](C(=O)NCCCCCCN)[C@H](c3cccc(OCCO)c3)N2C1=O,1.16,1.85,1.14,-0.111 (inactive),0.766,1.29,0.132,0.776,0.695,1.4,0.896,-0.0759,0.676,2.6,1.48,0.095,1.45,0.662,2.55,1.9
C=CC[C@@]1(C(=O)NCCCOC)N=C(c2ccc(OCCCO)cc2)O[C@@H]1c1ccccc1,1.7,2.31,1.36,-1.39 (inactive),0.311,0.326,-0.848,-0.439,-0.666,0.923,1.06,-0.449,-0.526,1.94,0.626,0.155,-0.102,0.365,2.89,-0.146
C=CC[C@]1(C(=O)N2CCCCC2)N=C(c2ccc(OCCCO)cc2)O[C@H]1c1ccccc1CN=[N+]=[N-],1.21,0.258,0.622,-0.234 (inactive),1.21,1.31,0.128,0.922,0.263,0.851,1.42,-2.64,0.264,1.7,0.204,0.0246,-0.138,-0.769,0.447,0.875
COc1cc(NN2C(C(O)c3cc(OC)c(OC)c(OC)c3)C=CC3C(=O)N(C)C(=O)C32)cc(OC)c1OC (stereo not given),1.03,0.171,0.318,0.255 (inactive),0.691,0.984,0.347,0.34,-0.289,0.93,1.09,-0.336,-0.229,1.34,0.278,0.0599,0.23,0.849,0.904,1.24
N[C@@H](Cc1ccccc1)C(=O)NCc1cn(Cc2ccccc2)nn1,-0.522,0.0195,-0.283,0.0702 (inactive),0.735,0.179,0.113,0.594,0.545,0.85,-0.132,0.0943,0.167,-0.761,-0.232,-0.119,-0.0904,-0.245,0.775,1.11
